From PubChem BioAssay (EPA / NIEHS)
Several values for one entry are separate records, joined by “and”; a condition that tells them apart may be missing. Equal entries are not always repeated. More than one record can exist for a structure, and the calls need not agree. Activity calls are given as the source filed them. Rule for the calls: active = hit-call score of the fitted dose curve at least 0.9, where 1 is the maximum; inactive = score below 0.9.

Columns and labels:
[1] = read-out: Macrophage colony-stimulating factor (MCSF), CSF1 (gene 1435); experiment: BSK_LPS_MCSF: BioMAP Diversity Plus: LPS Assay for Macrophage colony-stimulating factor (MCSF) Biomarker Activity (AID 2283083); settings: primary human HUVEC with PBMC; actives raise or lower the signal
How it was run: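 ELISA readout of M-CSF after 24 h compound exposure in a human endothelial/PBMC co-culture. Activity, in either direction, is fitted relative to DMSO vehicle.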

[2] = read-out: Tissue Factor, F3 (gene 2152); experiment: BSK_LPS_TissueFactor: BioMAP Diversity Plus: LPS Assay for Tissue Factor Biomarker Activity (AID 2283084); settings: primary human HUVEC with PBMC; actives raise or lower the signal
How it was run: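 ELISA signal for cell-surface Tissue Factor (CD142) was read 24 h after compound dosing of an LPS-stimulated human endothelial–PBMC primary co-culture. Gain or loss of signal was scored relative to DMSO.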

[3] = read-out: Tumor necrosis factor (Homo sapiens) (UniProt P01375); experiment: BSK_LPS_TNFa: BioMAP Diversity Plus: LPS Assay for Tumour Necrosis Factor alpha (TNFa) Biomarker Activity (AID 2283085); settings: primary human HUVEC with PBMC; actives raise or lower the signal;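 for AC50: TNFa protein level quantified by ELISA in the co-culture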
How it was run: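 HUVEC/PBMC co-culture, LPS-stimulated; 24 h post-dose; TNFa by ELISA; gain or loss of signal fitted bidirectionally vs DMSO baseline.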

[4] = read-out: Vascular cell adhesion molecule 1 (VCAM1), VCAM1 (gene 7412); experiment: BSK_LPS_VCAM1: BioMAP Diversity Plus: LPS Assay for Vascular cell adhesion molecule 1 (VCAM1) Biomarker Activity (AID 2283086); settings: primary human HUVEC with PBMC; actives raise or lower the signal
How it was run: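 ELISA read-out of VCAM-1 at 24 h post-dosing in an LPS-driven HUVEC/PBMC primary human co-culture; gain or loss of signal fitted bidirectionally against DMSO baseline. Cytotoxicity tracked in parallel cultures by SRB total-protein staining.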

[5] = read-out: CD38, CD38 (gene 952); experiment: BSK_SAg_CD38: BioMAP Diversity Plus: SAg Assay for CD38 Biomarker Activity (AID 2283087); settings: primary human HUVEC with PBMC; actives raise or lower the signal
How it was run: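 Measures CD38 on a human endothelial/PBMC co-culture driven by SEB and TSST-1, 24 h after compound exposure, using ELISA with fluorescence detection; DMSO defines baseline for bidirectional curve fitting.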

[6] = read-out: CD40, CD40 (gene 958); experiment: BSK_SAg_CD40: BioMAP Diversity Plus: SAg Assay for CD40 Biomarker Activity (AID 2283088); settings: primary human HUVEC with PBMC; actives raise or lower the signal
How it was run: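 Compounds were dosed onto a human primary endothelial–PBMC co-culture, and after 24 h CD40 was quantified by ELISA using a fluorescence signal. Activity in either direction was fitted relative to DMSO.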

[7] = read-out: CD69, CD69 (gene 969); experiment: BSK_SAg_CD69: BioMAP Diversity Plus: SAg Assay for CD69 Biomarker Activity (AID 2283089); settings: primary human HUVEC with PBMC; actives raise or lower the signal;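 for AC50: cell surface CD69 protein quantified by ELISA with fluorescence detection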
How it was run: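 Primary human vascular co-culture (umbilical vein endothelium with peripheral blood mononuclear cells) exposed to test chemical for 24 h. CD69 levels quantified by fluorescence ELISA; DMSO served as negative control for bidirectional fitting.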

[8] = read-out: Monocyte Chemoattractant Protein-1 (MCP1), CCL2 (gene 6347); experiment: BSK_SAg_MCP1: BioMAP Diversity Plus: SAg Assay for Monocyte Chemoattractant Protein-1 (MCP1) Biomarker Activity (AID 2283090); settings: primary human HUVEC with PBMC; actives raise or lower the signal
How it was run: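 Values derive from bidirectional fitting of ELISA-measured MCP1 against DMSO controls. Readings were taken 24 h after dosing human vascular endothelial cells co-cultured with peripheral blood mononuclear cells under superantigen stimulation.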

[9] = read-out: E-selectin (Homo sapiens) (UniProt P16581); experiment: BSK_SAg_Eselectin: BioMAP Diversity Plus: SAg Assay for Eselectin Biomarker Activity (AID 2283091); settings: primary human HUVEC with PBMC; actives raise or lower the signal
How it was run: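 Co-culture: HUVEC + PBMC. Dose compound; 24 h. ELISA for E-selectin. Bidirectional fit vs DMSO.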

[10] = read-out: Monokine induced gamma interferon (MIG), CXCL9 (gene 4283); experiment: BSK_SAg_MIG: BioMAP Diversity Plus: SAg Assay for Monokine induced gamma interferon (MIG) Biomarker Activity (AID 2283092); settings: primary human HUVEC with PBMC; actives raise or lower the signal
How it was run: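 Endothelial cells and PBMC were co-cultured, exposed to test chemicals, and sampled 24 h later. MIG was measured by ELISA, and responses were fitted in both directions relative to DMSO.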

[11] = BSK_SAg_PBMCCytotoxicity: PBMC Cytotoxicity Assessment in the BioMAP Diversity Plus: SAg Assay (AID 2283093); settings: primary human HUVEC with PBMC;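 note: fitted both ways against DMSO so a hit may be loss or gain of signal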;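 for AC50: PBMC superantigen activated with SEB plus TSST-1 one hour after compound addition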
How it was run: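 PBMC viability by Alamar Blue reduction, fluorescence read at 546/580 nm after 6 h dye exposure. Cells were dosed 1 h before SEB plus TSST-1 activation (20 ng/mL final each), then held 90 h; endothelial/PBMC human co-culture.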

[12] = read-out: Interleukin-8 (IL8), CXCL8 (gene 3576); experiment: BSK_SAg_IL8: BioMAP Diversity Plus: SAg Assay for Interleukin-8 (IL8) Biomarker Activity (AID 2283094); settings: primary human HUVEC with PBMC; actives raise or lower the signal
How it was run: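 HUVEC/PBMC co-culture, 24 h post-dose; IL-8 by ELISA. Gain or loss of signal fitted bidirectionally vs DMSO baseline.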

[13] = BSK_SAg_Proliferation: Cell Proliferation Assessment in the BioMAP Diversity Plus: SAg Assay (AID 2283095); settings: primary human HUVEC with PBMC;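 note: relative cell number as total protein by SRB absorbance in sub-confluent culture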
How it was run: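 HUVEC/PBMC co-culture, 96-well. TCA-fixed (10%), 0.1% SRB stain, A560 at 96 h. Protein content used as viability readout; bidirectional fitting vs DMSO control.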

[14] = BSK_SAg_SRB: Viability Assessment in the BioMAP Diversity Plus: SAg Assay (AID 2283096); settings: primary human HUVEC with PBMC;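 note: cells read one day after compound addition; hits may be either gain or loss of signal compared with DMSO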
How it was run: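 Compounds were added to a human vascular co-culture of umbilical vein endothelium and PBMC. After 24 h, parallel cultures were fixed with 10% TCA, stained with 0.1% sulforhodamine B and read at 560 nm. Gain or loss of signal was fitted relative to DMSO.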

Measured: AC50

Chain of Tumor necrosis factor (Homo sapiens) (P01375 whole entry, looked up): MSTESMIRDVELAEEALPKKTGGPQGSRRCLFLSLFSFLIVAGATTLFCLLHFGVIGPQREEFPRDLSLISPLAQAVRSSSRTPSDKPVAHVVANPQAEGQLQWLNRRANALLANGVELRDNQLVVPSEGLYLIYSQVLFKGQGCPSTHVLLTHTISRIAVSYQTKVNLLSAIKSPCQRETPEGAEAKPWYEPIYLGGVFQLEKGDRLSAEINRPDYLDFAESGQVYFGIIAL
Chain of E-selectin (Homo sapiens) (P16581 whole entry, looked up): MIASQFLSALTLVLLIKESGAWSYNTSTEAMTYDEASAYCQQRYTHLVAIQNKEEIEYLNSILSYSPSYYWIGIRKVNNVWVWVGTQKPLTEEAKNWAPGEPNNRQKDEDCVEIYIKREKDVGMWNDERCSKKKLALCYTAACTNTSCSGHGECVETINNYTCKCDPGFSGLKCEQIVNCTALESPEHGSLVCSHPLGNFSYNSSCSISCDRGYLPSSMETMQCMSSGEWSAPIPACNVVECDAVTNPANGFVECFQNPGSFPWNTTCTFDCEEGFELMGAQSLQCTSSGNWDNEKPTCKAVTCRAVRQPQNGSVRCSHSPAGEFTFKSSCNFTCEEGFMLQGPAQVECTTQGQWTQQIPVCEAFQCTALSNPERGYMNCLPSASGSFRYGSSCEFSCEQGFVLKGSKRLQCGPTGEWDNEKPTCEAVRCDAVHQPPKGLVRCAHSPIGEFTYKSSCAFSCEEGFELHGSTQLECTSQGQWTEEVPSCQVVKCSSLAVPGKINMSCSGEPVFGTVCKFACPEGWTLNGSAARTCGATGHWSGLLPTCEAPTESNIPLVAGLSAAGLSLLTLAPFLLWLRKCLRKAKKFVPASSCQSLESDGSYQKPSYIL

Oc1cc2ccccc2cc1O
inactive: [1] | [2] | [3] | [4] | [5] | [6] | [7] | [8] | [9] | [10] | [11] | [12] | [13] | [14]

CCCCCCCCCCCCCCC
inactive: [1] | [2] | [3] | [4] | [5] | [6] | [7] | [8] | [9] | [10] | [11] | [12] | [13] | [14]

O=P(O)(O)CCC(F)(F)C(F)(F)C(F)(F)C(F)(F)C(F)(F)C(F)(F)C(F)(F)C(F)(F)F
active: [1] 27.7 µM and 30 µM | [5] 30 µM | [6] 30 µM | [14] 25.1 µM and 38.3 µM
inactive: [2] | [3] | [4] | [5] | [6] | [7] | [8] | [9] | [10] | [11] | [12] | [13]

O=C(O)C(F)(F)OC(F)(F)C(F)(F)OC(F)(F)C(F)(F)OC(F)(F)C(F)(F)C(F)(F)C(F)(F)F
active: [1] 55.1 µM and 44.7 µM | [2] 54.8 µM and 30 µM | [3] 50 µM and 46.4 µM | [4] 45.6 µM and 48.4 µM | [5] 45.5 µM and 47.5 µM | [6] 43.7 µM and 45.3 µM | [7] 42.8 µM and 32 µM | [8] 48.8 µM and 47.2 µM | [9] 45.4 µM and 49.9 µM | [10] 49.2 µM and 53.4 µM | [11] 44.5 µM and 45.8 µM | [12] 30 µM and 24.7 µM | [13] 49.6 µM and 47.7 µM | [14] 51.5 µM and 53.1 µM

O=S(=O)(O)C(F)(F)C(F)(F)C(F)(F)C(F)(F)C(F)(F)C(F)(F)C(F)(F)C(F)(F)C(F)(F)C(F)(F)F
active: [2] 13.3 µM | [3] 8.87 µM and 13.3 µM | [6] 13.3 µM and 7.42 µM | [8] 8.67 µM | [9] 7.15 µM | [14] 13.2 µM
inactive: [1] | [2] | [4] | [5] | [7] | [8] | [9] | [10] | [11] | [12] | [13] | [14]

C=CC(C)(CCC=C(C)C)OC(C)=O (centres undefined)
inactive: [1] | [2] | [3] | [4] | [5] | [6] | [7] | [8] | [9] | [10] | [11] | [12] | [13] | [14]

O=C(c1ccccc1)c1ccccc1
inactive: [1] | [2] | [3] | [4] | [5] | [6] | [7] | [8] | [9] | [10] | [11] | [12] | [13] | [14]

Cc1ccc(C(=O)c2ccccc2)cc1
inactive: [1] | [2] | [3] | [4] | [5] | [6] | [7] | [8] | [9] | [10] | [11] | [12] | [13] | [14]

CCCCCCCCCCCCOS(=O)(=O)O
inactive: [1] | [2] | [3] | [4] | [5] | [6] | [7] | [8] | [9] | [10] | [11] | [12] | [13] | [14]

C=CC(=O)OCCC(F)(F)C(F)(F)C(F)(F)C(F)(F)C(F)(F)C(F)(F)C(F)(F)C(F)(F)F
inactive: [1] | [2] | [3] | [4] | [5] | [6] | [7] | [8] | [9] | [10] | [11] | [12] | [13] | [14]

O=P(O)(O)CCC(F)(F)C(F)(F)C(F)(F)C(F)(F)C(F)(F)C(F)(F)F
inactive: [1] | [2] | [3] | [4] | [5] | [6] | [7] | [8] | [9] | [10] | [11] | [12] | [13] | [14]
active: [2] 5.95 µM

COCN(COC)c1nc(N(COC)COC)nc(N(COC)COC)n1
inactive: [1] | [2] | [3] | [4] | [5] | [6] | [7] | [8] | [9] | [10] | [11] | [12] | [13] | [14]

O=C(NCc1ncc(C(F)(F)F)cc1Cl)c1c(Cl)cccc1Cl
inactive: [1] | [2] | [3] | [4] | [5] | [6] | [7] | [8] | [9] | [10] | [11] | [12] | [13] | [14]
